Experiment [1] deals with human Dopamine Receptor D4.4 (DRD4.4), DRD4 (gene 1815) (UniProt P21917). As to the kind of experiment: NVS_GPCR_hDRD4.4: NovaScreen (NVS) G Protein-Coupled Receptor Assay for human Dopamine Receptor D4.4 (DRD4.4) (AID 2283264). In a few lines:
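Radioligand displacement on human DRD4.4 from CHO-derived membranes, 1 hour incubation, bound counts read by filtration and scintillation. Primary screen in duplicate at 25 uM; actives followed up in concentration series.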

The target of experiment [2] is Muscarinic acetylcholine receptor M1 (Homo sapiens) (UniProt P11229). Nature of the experiment: NVS_GPCR_hM1: NovaScreen (NVS) G Protein-Coupled Receptor Assay for human Muscarinic, M1 Receptor (AID 2283270). Put shortly:
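Cell-free radioligand displacement using membrane protein extracted from CHO cells, read by filter-based scintillation counting 1 h after dosing. Loss of bound signal fitted versus DMSO; primary screen single concentration 25 uM in duplicate, actives followed by concentration series.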

Experiment [3] has as its target Beta-2 adrenergic receptor (Homo sapiens) (UniProt P07550). Nature of the experiment: NVS_GPCR_hAdrb2: NovaScreen (NVS) G Protein-Coupled Receptor Assay for human Adrenergic, Beta 2 Receptor (Adrb2) (AID 2283261). Put shortly: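 Filter-based radioligand binding using receptor prepared from CHO cells, 1 h incubation, scintillation counting. Primary screen in duplicate at 25 uM, actives retested in concentration series; loss of binding relative to DMSO.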

Experiment [4] concerns the target Type-1 angiotensin II receptor (Homo sapiens) (UniProt P30556). Nature of the experiment: NVS_GPCR_hAT1: NovaScreen (NVS) G Protein-Coupled Receptor Assay for human Angiotensin II receptor type 1 (AT1) (AID 2283263). Put shortly: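 Membranes from KAN-TS cells; radioligand competitive displacement, 3 h, filtration and scintillation counting. Single-point duplicate screen at 25 uM, then concentration-response up to 50 uM for hits; loss of signal fitted versus DMSO.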

Experiment [5] concerns the target human Dopamine Receptor D2 (DRD2), DRD2 (gene 1813) (UniProt P14416). Nature of the experiment: NVS_GPCR_hDRD2s: NovaScreen (NVS) G Protein-Coupled Receptor Assay for human Dopamine Receptor D2 (DRD2) (AID 2283266). The protocol: NVS_GPCR_hDRD2s is a biochemical, single-readout assay that uses extracted gene-proteins from CHO in a cell-free assay. Measurements were taken 1.5 hours after chemical dosing in a 96-well plate.NVS_GPCR_hDRD2s is one of one assay component(s) measured or calculated from the NVS_GPCR_hDRD2s assay. It is designed to make measurements of radioligand binding, a form of binding reporter, as detected with scintillation counting signals by Filter-based radiodetection technology.Data from the assay component NVS_GPCR_hDRD2s was analyzed into 1 assay endpoint. This assay endpoint, NVS_GPCR_hDRD2s, was analyzed in the positive analysis fitting direction relative to DMSO as the negative control and baseline of activity. Using a type of binding reporter, loss-of-signal activity can be used to understand changes in the binding as they relate to the gene DRD2. Furthermore, this assay endpoint can be referred to as a primary readout, because the performed assay has only produced 1 assay endpoint. To generalize the intended target to other relatable targets, this assay endpoint is annotated to the gpcr intended target family, where the subfamily is rhodopsin-like receptor.
Binding assays used specific radioligands (tritiated, iodinated) with non-radioactive competitive displacement ligands in agonist or antagonist protocols (as indicated) and various reference compounds and inhibitors to titrate specific binding to receptors and transporters. Most enzyme assays (CYPs, kinases, phosphatases, proteases, HDACs) used recombinant protein and specific substrates (fluorescence mostly, some colorimetric and radioactive) and inhibitors, followed by a biochemical separation of substrate and product. All assays for the biochemical HTS were initially run in duplicate at a single concentration (10 uM for CYP450 assays and 25 uM for all others). […] Each assay was run with positive and negative controls, and concurrent controls on every plate. The follow-up (secondary) screen tested active chemical-pairs in concentration series, as well as a few additional assays not tested in the primary screen, some selected negative inactives, and several cases re-run in the concentration series for confirmatory purposes.

In experiment [6] the target is D(1A) dopamine receptor (Homo sapiens) (UniProt P21728). As to the kind of experiment: NVS_GPCR_hDRD1: NovaScreen (NVS) G Protein-Coupled Receptor Assay for human Dopamine Receptor D1 (DRD1) (AID 2283269). Put shortly:
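Extracted HEK293 DRD1 is incubated 1 h with compound and a tritiated or iodinated radioligand, then filtered and counted. Screening runs 25 uM in duplicate with on-plate positive and negative controls.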

Experiment [7] addresses human Endothelin Receptor Type B (ETB), EDNRB (gene 1910) (UniProt P24530). Nature of the experiment: NVS_GPCR_hETB: NovaScreen (NVS) G Protein-Coupled Receptor Assay for human Endothelin Receptor Type B (ETB) (AID 2283267). Put shortly: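 Human astrocytoma cell membranes; radioligand competitive binding read by filter scintillation counting 4 hours after dosing. Single-concentration duplicate screen at 25 uM, then singleton concentration-response up to 50 uM; loss of signal versus DMSO.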

Experiment [8] has as its target human Leukotriene B4 Receptor 1 (LTB4-BLT1), LTB4R (gene 1241) (UniProt Q15722). Nature of the experiment: NVS_GPCR_hLTB4_BLT1: NovaScreen (NVS) G Protein-Coupled Receptor Assay for human Leukotriene B4 Receptor 1 (LTB4-BLT1) (AID 2283271). In a few lines: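 Radioligand displacement binding on receptor extracted from human neutrophils, cell-free, 1 h after dosing; filter-based scintillation counting. Primary screen in duplicate at 25 uM, actives retested in concentration-response up to 50 uM; loss of signal versus DMSO.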

Experiment [9] has as its target human Adrenergic, Beta 3 Receptor (Adrb3), ADRB3 (gene 155) (UniProt P13945). Nature of the experiment: NVS_GPCR_hAdrb3: NovaScreen (NVS) G Protein-Coupled Receptor Assay for human Adrenergic, Beta 3 Receptor (Adrb3) (AID 2283262). Put shortly:
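Membranes from SK-N-MC cells pretreated with isoproterenol and 8-bromo-cAMP were used in a radioligand competitive displacement binding assay. Binding was read by filter-based scintillation counting 1 hour after dosing. Primary screening was in duplicate at 25 uM, with concentration series in follow-up.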

Experiment [10] has as its target human Histamine 1 Receptor (H1), HRH1 (gene 3269) (UniProt P35367). As to the kind of experiment: NVS_GPCR_hH1: NovaScreen (NVS) G Protein-Coupled Receptor Assay for human Histamine 1 Receptor (H1) (AID 2283268). In a few lines:
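Cell-free radioligand displacement at human H1 receptor, 1 h, filter scintillation counting; primary screen 25 uM in duplicate, hits in concentration series; loss of binding fitted vs DMSO.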

Broadly, the AC50 is the midpoint of the concentration-response curve, whichever way the signal moves.

The structures appear in SMILES notation. Inconclusive results are not listed. Calls of active or inactive are those of the source. Rule for the calls: active = hit-call score of the fitted dose curve at least 0.9, where 1 is the maximum; inconclusive = response in the unintended direction; inactive = score below 0.9.

Type-1 angiotensin II receptor (Homo sapiens), sequence (P30556 whole entry, looked up): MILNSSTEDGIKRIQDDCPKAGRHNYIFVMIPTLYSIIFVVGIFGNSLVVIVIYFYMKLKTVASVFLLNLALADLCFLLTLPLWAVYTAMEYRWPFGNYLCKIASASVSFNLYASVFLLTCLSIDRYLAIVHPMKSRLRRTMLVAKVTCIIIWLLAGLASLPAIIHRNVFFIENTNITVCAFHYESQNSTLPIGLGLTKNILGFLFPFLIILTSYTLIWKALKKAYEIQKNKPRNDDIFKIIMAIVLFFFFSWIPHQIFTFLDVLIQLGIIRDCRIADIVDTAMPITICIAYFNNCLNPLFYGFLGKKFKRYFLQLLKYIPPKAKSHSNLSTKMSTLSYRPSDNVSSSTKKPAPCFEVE
D(1A) dopamine receptor (Homo sapiens), sequence (P21728 whole entry, looked up): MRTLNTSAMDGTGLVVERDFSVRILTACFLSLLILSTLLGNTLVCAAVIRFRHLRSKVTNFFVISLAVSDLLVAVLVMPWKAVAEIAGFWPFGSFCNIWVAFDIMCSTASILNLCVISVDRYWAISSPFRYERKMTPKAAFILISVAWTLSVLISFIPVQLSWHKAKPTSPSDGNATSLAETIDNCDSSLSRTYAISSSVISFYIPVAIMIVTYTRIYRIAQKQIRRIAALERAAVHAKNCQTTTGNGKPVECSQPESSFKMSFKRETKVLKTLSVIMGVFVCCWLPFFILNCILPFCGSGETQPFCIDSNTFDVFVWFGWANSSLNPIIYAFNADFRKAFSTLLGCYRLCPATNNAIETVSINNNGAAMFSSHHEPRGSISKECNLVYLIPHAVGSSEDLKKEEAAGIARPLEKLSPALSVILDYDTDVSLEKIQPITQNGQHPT
Muscarinic acetylcholine receptor M1 (Homo sapiens), sequence (P11229 whole entry, looked up): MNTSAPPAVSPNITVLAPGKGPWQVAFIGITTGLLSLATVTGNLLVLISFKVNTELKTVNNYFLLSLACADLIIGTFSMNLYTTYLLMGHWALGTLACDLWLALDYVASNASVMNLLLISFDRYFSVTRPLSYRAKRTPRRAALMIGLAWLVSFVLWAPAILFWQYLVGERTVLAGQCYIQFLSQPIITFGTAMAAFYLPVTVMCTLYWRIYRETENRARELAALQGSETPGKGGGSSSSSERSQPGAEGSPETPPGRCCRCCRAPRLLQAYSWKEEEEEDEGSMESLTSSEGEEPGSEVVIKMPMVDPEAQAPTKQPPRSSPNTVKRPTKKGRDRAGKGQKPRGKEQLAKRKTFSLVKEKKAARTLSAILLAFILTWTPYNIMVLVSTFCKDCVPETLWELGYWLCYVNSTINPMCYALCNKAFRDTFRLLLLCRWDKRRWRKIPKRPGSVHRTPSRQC
human Dopamine Receptor D2 (DRD2), DRD2 (gene 1813), sequence (P14416 whole entry, looked up): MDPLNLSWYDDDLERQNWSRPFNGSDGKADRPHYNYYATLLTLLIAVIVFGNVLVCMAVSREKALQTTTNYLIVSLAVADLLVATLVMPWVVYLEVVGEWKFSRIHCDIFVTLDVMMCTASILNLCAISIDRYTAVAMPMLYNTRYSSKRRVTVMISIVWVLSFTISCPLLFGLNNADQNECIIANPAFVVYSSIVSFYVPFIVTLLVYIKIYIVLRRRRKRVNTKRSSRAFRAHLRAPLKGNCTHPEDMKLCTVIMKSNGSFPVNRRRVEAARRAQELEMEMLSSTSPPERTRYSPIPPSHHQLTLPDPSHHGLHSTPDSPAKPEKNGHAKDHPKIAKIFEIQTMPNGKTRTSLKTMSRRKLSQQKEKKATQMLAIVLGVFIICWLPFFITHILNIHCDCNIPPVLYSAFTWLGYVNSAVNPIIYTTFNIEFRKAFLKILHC
human Histamine 1 Receptor (H1), HRH1 (gene 3269), sequence (P35367 whole entry, looked up): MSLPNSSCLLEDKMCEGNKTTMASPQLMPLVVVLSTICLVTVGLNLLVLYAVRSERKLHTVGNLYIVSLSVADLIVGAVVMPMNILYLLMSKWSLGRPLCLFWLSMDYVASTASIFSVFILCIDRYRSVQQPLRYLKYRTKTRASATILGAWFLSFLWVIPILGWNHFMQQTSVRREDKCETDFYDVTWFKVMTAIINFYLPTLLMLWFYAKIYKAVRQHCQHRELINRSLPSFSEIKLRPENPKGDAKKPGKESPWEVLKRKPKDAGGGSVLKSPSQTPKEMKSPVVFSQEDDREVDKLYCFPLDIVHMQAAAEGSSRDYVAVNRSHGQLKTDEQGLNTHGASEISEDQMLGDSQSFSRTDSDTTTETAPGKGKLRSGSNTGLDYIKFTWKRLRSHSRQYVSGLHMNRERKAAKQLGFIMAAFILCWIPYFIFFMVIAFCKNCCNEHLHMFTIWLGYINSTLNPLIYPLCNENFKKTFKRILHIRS
human Adrenergic, Beta 3 Receptor (Adrb3), ADRB3 (gene 155), sequence (P13945 whole entry, looked up): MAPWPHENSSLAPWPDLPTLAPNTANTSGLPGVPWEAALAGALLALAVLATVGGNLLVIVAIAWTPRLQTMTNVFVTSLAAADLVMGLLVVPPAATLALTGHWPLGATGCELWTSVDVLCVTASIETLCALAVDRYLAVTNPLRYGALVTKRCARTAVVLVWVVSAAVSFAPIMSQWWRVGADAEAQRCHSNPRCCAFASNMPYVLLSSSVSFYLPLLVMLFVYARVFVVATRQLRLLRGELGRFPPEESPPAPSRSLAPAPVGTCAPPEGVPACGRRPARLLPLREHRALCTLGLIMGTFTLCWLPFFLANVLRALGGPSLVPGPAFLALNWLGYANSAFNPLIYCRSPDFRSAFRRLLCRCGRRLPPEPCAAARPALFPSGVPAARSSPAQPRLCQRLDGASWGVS
human Leukotriene B4 Receptor 1 (LTB4-BLT1), LTB4R (gene 1241), sequence (Q15722 whole entry, looked up): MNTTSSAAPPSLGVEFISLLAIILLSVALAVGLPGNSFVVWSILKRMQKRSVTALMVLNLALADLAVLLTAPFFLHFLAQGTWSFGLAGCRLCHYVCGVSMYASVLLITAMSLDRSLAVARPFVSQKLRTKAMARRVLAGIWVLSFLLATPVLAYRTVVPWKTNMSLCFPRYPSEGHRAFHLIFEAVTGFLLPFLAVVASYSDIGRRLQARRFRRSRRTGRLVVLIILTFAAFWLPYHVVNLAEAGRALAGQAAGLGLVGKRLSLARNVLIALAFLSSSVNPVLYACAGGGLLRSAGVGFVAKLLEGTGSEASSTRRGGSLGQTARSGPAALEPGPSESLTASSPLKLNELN
human Dopamine Receptor D4.4 (DRD4.4), DRD4 (gene 1815), sequence (P21917 whole entry, looked up): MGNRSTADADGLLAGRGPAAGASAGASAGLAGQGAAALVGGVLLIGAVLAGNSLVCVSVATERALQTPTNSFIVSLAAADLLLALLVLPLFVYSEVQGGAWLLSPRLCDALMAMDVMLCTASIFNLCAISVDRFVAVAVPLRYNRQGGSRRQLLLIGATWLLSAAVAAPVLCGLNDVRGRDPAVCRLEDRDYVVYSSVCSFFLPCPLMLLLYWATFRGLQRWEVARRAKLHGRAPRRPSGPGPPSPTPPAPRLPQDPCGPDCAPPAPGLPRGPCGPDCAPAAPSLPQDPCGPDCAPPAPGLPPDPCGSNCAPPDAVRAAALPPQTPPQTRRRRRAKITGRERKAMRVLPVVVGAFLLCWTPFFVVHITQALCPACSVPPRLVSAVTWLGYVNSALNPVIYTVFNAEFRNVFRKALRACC
Beta-2 adrenergic receptor (Homo sapiens), sequence (P07550 whole entry, looked up): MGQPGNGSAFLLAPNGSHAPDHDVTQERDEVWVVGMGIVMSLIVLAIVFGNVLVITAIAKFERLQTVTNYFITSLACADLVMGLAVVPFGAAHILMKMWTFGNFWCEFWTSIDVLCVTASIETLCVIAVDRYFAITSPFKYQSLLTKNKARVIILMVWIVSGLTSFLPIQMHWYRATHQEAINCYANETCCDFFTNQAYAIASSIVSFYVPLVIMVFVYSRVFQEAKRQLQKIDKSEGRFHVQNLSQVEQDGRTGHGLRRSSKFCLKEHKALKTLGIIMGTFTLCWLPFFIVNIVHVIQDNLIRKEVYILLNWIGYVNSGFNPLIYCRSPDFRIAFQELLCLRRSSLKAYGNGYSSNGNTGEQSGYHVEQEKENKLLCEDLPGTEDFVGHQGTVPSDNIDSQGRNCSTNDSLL
human Endothelin Receptor Type B (ETB), EDNRB (gene 1910), sequence (P24530 whole entry, looked up): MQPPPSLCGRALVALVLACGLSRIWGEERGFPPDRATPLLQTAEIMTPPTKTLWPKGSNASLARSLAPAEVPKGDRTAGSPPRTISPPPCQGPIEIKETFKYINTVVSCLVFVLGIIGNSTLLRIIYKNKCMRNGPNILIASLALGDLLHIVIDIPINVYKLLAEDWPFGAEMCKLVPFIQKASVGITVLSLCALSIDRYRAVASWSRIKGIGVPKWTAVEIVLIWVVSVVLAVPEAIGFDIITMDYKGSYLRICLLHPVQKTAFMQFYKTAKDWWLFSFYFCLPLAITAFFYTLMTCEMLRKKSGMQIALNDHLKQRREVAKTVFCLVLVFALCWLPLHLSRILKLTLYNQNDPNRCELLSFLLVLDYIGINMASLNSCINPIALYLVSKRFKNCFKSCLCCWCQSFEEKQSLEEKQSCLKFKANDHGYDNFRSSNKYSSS

Turning to `Cc1cc(C2CC2)nc(Nc2ccccc2)n1`, the AC50 is 12.3 µM (active) in experiment [1] and 10.1 µM (active) in experiment [2].

On to `CC[C@H](C)[C@H]1O[C@]2(C=C[C@@H]1C)C[C@@H]1C[C@@H](C/C=C(\C)[C@@H](O[C@H]3C[C@H](OC)[C@@H](O[C@H]4C[C@H](OC)[C@@H](NC)[C@H](C)O4)[C@H](C)O3)[C@@H](C)/C=C/C=C3\CO[C@@H]4[C@H](O)C(C)=C[C@@H](C(=O)O1)[C@]34O)O2`, for which the AC50 in [3] is 18.1 µM (active); in [4] it was 17 µM (active); in [1], 16.2 µM (active); in experiment [5], 25 µM (active); in experiment [6], 8.1 µM (active); in experiment [2] it was 12.6 µM (active).

With `C#CCC1=C(C)C(OC(=O)C2C(C=C(C)C)C2(C)C)CC1=O` (stereo not given), the AC50 in experiment [2] is 11 µM (active).

With `N#CSCSC#N`, in experiment [4], the AC50 is 14.9 µM (active).

With `CNC(=O)Oc1cccc2c1OC(C)(C)O2`, the outcome in experiment [7] was inactive.

As to `S=C1NCCN1`, the result in [5] was inactive.

As for `COc1cc(OC)nc(Sc2cccc(Cl)c2C(=O)O)n1`, the molecule was classed as inactive in [4] and in experiment [8].

Turning to `CCCOc1nn(C(=O)NS(=O)(=O)c2ccccc2C(=O)OC)c(=O)n1C`, the molecule was classed as inactive in experiment [4].

Take `CCOP(=O)(OCC)Oc1cc(C)nc(C(C)C)n1`: in [4], the call was inactive.

Consider `CCOP(=S)(OCC)Oc1cc(C)nc(C(C)C)n1`, for which the molecule was classed as inactive in [4].

With `O=C(O)c1cc(Oc2ccc(C(F)(F)F)cc2Cl)ccc1[N+](=O)[O-]`, the molecule was classed as inactive in [5].

On to `CCCSP(=O)(OCC)Oc1ccc(Br)cc1Cl` (stereo not given), for which the outcome in experiment [4] was inactive.

`COP(=O)(OC)OC(Br)C(Cl)(Cl)Br` (stereo not given): the AC50 was 13.5 µM (active) in experiment [4] and 11.8 µM (active) in experiment [6].

Consider `CCOP(=O)(SC(C)CC)N1CCSC1=O` (stereo not given), for which the outcome in [9] and in experiment [10] was inactive.

In the case of `CCCOCC(=Nc1ccc(Cl)cc1C(F)(F)F)n1ccnc1`, the AC50 in experiment [6] is 9.19 µM (active).

For `CCOP(=O)(NC(C)C)Oc1ccc(SC)c(C)c1` (stereo not given), in [2], the molecule was classed as inactive.

With `CC(C)=CC1C(C(=O)OCN2C(=O)C3=C(CCCC3)C2=O)C1(C)C` (stereo not given), the concentration at half-maximal activity (AC50) in [6] is 6.68 µM (active).

Turning to `COc1ccc(C(=CC(=O)N2CCOCC2)c2ccc(Cl)cc2)cc1OC`, the molecule was classed as inactive in experiment [8].

Turning to `CN(C)C(=O)Nc1cccc(C(F)(F)F)c1`, the outcome in experiment [5] and in experiment [10] was inactive.

For the molecule `CON=C(C(=O)OC)c1ccccc1CON=C(C)c1cccc(C(F)(F)F)c1`, the call in experiment [9] was inactive.

Values taken from PubChem BioAssay (EPA / NIEHS).
